OTUD3 block = inhibitors of human OTUD3 deubiquitinase | purified OTUD3, Ub-rhodamine fluorescence, 2 h | 0.7% of 47,000 active | AID 1645858 | Q5T2D3 | inhibition, % at 25 µM
Target sequence (Q5T2D3 whole entry, looked up): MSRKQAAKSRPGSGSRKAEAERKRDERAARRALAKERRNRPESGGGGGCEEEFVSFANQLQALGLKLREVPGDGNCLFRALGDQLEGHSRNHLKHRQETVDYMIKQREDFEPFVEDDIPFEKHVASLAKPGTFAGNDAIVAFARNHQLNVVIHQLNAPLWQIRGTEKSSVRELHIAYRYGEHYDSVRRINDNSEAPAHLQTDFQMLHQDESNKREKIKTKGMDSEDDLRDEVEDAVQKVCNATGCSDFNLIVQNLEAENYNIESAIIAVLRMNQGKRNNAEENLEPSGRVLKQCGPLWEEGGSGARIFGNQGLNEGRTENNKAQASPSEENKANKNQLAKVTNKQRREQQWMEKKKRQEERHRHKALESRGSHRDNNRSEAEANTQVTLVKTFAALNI
USP28 inh = human USP28 deubiquitinase inhibition. inhibition, % at 25 µM. purified USP28, Ub-rhodamine cleavage fluorescence, 30 min. Q96RU2. 3% of 47,000 active
USP30 inh = inhibitors of human USP30 deubiquitinase; inhibition, % at 25 µM; purified USP30, Ub-rhodamine cleavage fluorescence; 5.3% of 47,000 active
USP17 block = human USP17-like deubiquitinase inhibition; inhibition, % at 50 µM; 6.5% of 47,000 active; purified USP17, Ub-rhodamine cleavage fluorescence, 3 h; AID 1645855
Numbers without * were called inactive. Compounds with a hit are over-represented: about 12% of the library has one in this group of screens. No stated cut-off is given here; in the data, active means inhibition above about 30%; inactive means the rest.

What do the screens show for `Cc1ccc(COc2cc(C(=O)NC(C)C)c3ccccc3n2)cc1`?
OTUD3 block: 8; USP28 inh: 12; USP30 inh: 35*; USP17 block: 10

What do the screens show for `COc1ccc(CNC(=O)CCc2nc3sc4c(c3c(=O)[nH]2)CCCCC4)cc1`?
OTUD3 block: -10; USP28 inh: -22; USP30 inh: -48; USP17 block: 51*

Results for Cc1cccc(N2CCn3c2nc2c3c(=O)n(CCN3CCOCC3)c(=O)n2C)c1 ?
OTUD3 block: 14; USP28 inh: 12; USP30 inh: 38*; USP17 block: 5

What do the screens show for `Cc1ccc(C(=O)NCc2ccc(C(=O)Nc3cccc(C)c3)o2)cc1`?
OTUD3 block: 2; USP28 inh: 24; USP30 inh: 44*; USP17 block: 60*

Results for Cc1ccc2nc(NC(=O)CN3C(=O)C4CCCCC4C3=O)sc2c1 (centres undefined) ?
OTUD3 block: 10; USP28 inh: 14; USP30 inh: 12; USP17 block: 9

Results for Cc1cccc(N2CCN(CCNC(=O)c3cc4c(s3)CS(=O)(=O)C4)CC2)c1C ?
OTUD3 block: -11; USP28 inh: 40*; USP30 inh: -45; USP17 block: -12

What do the screens show for `COc1ccc(CCNC(=O)[C@H](C)NC(=O)N2CCn3c2nc2ccccc23)cc1OC`?
OTUD3 block: 7; USP28 inh: 19; USP30 inh: 30*; USP17 block: 20

Results for COc1ccc(Cl)cc1NC(=O)Cn1c(=O)n(CCCCC(=O)NCCc2ccccc2)c(=O)c2ccccc21 ?
OTUD3 block: 14; USP28 inh: 1; USP30 inh: 5; USP17 block: 14

Results for Nc1nccc(-c2ccc3c(c2)CCC3)n1 ?
OTUD3 block: -13; USP28 inh: -8; USP30 inh: -16; USP17 block: -5

How did Cc1ccc(CNC(=O)N2CCC(c3nc(C(=O)N(C)C)c(C)o3)CC2)cc1 do in these assays?
OTUD3 block: 11; USP28 inh: 10; USP30 inh: 31*; USP17 block: 17

Results for Cc1nccnc1CCC1COCCN1C(=O)c1cc2ccccc2[nH]1 (centres undefined) ?
OTUD3 block: 10; USP28 inh: 3; USP30 inh: 20; USP17 block: -13

Results for Fc1ccc(Nc2nc(-c3ccccn3)nc3ccccc23)cc1 ?
OTUD3 block: -4; USP28 inh: 10; USP30 inh: 31*; USP17 block: 39*

How did Cc1ccc(CN2CC[C@@H]3[C@H]2C(=O)NC[C@H](CCC(=O)NCc2cccnc2)N3C)cc1 do in these assays?
OTUD3 block: -6; USP28 inh: -9; USP30 inh: -43; USP17 block: -74

How did CC(NC(=O)C1CCN(S(C)(=O)=O)c2ccccc2O1)c1ccccc1 (centres undefined) do in these assays?
OTUD3 block: 6; USP28 inh: 10; USP30 inh: 33*; USP17 block: 12

What do the screens show for `COc1ccc(C(CC(=O)NCc2cccc(OC)c2)n2cccc2)cc1` (centres undefined)?
OTUD3 block: 2; USP28 inh: 1; USP30 inh: 11; USP17 block: 38*

What do the screens show for `COc1ccccc1Nc1cc(C)c2ccccc2n1`?
OTUD3 block: -3; USP28 inh: 5; USP30 inh: -4; USP17 block: 0

How did Cc1ccn2cc(C(=O)Nc3ccc(F)cc3F)nc2c1 do in these assays?
OTUD3 block: -5; USP28 inh: -2; USP30 inh: 6; USP17 block: 4

How did CCOc1ccc(CCNC(=O)c2ccc3c(SCC(=O)O)c4c(nc3c2)CCC4)cc1OCC do in these assays?
OTUD3 block: 29; USP28 inh: 42*; USP30 inh: -4; USP17 block: 34*

What do the screens show for `O=C(COC(=O)c1ccc2c(c1)OCO2)Nc1ccc(N2CCCCC2)cc1`?
OTUD3 block: -10; USP28 inh: 6; USP30 inh: -8; USP17 block: 33*

What do the screens show for `CC(C)n1nccc1-c1cnc(CC2CCN(S(C)(=O)=O)C2)cn1` (centres undefined)?
OTUD3 block: 0; USP28 inh: -10; USP30 inh: -17; USP17 block: -10

How did COc1ccc(NC(=O)c2cc(-c3ccncc3)n(-c3ccc(F)cc3)n2)cc1OC do in these assays?
OTUD3 block: -2; USP28 inh: 3; USP30 inh: 2; USP17 block: -10

Results for COc1cccc(C(=O)N2CCN(c3ncnc4c3nnn4Cc3ccccc3)CC2)c1 ?
OTUD3 block: 20; USP28 inh: 33*; USP30 inh: 35*; USP17 block: 19

Results for CCOC(=O)c1ccc(-c2cccc(C(F)(F)F)c2)nc1C ?
OTUD3 block: 14; USP28 inh: 2; USP30 inh: 6; USP17 block: 9

How did Cc1ccccc1-c1noc(-c2ccccc2OCC(=O)NCc2ccco2)n1 do in these assays?
OTUD3 block: 5; USP28 inh: -7; USP30 inh: -32; USP17 block: 21

Results for O=C(O)CCC(=O)N1CCN(c2nc(-c3cccnc3)nc3ccccc23)CC1 ?
OTUD3 block: -4; USP28 inh: -8; USP30 inh: -1

Results for CCn1c(CCNC(=O)c2ccccc2)nc2ccccc21 ?
OTUD3 block: 4; USP17 block: 4

How did CCC(C(=O)Nc1c2c(nn1-c1ccc(Cl)cc1)CS(=O)(=O)C2)c1ccccc1 (centres undefined) do in these assays?
OTUD3 block: 0; USP28 inh: 0; USP30 inh: 12; USP17 block: 38*

What do the screens show for `O=c1c2c(nc3nc(C(c4ccccc4)c4ccccc4)[nH]n13)CCC2`?
OTUD3 block: 9; USP28 inh: 8; USP30 inh: 17; USP17 block: 14

How did O=C(Cn1cncc(-c2nc(-c3ccccc3)cs2)c1=O)NC1CCCC1 do in these assays?
OTUD3 block: 30; USP28 inh: 36*; USP30 inh: 49*; USP17 block: 67*

Results for O=C1C(NS(=O)(=O)Cc2cccc(F)c2)CCN1c1ccc(F)cc1 (centres undefined) ?
OTUD3 block: -3; USP28 inh: 11; USP30 inh: -3; USP17 block: 43*

How did COc1ccc(N(C(=O)c2ccccc2Br)C(C)(C)C(=O)Nc2c(C)cccc2C)cc1 do in these assays?
OTUD3 block: -1; USP28 inh: 2; USP30 inh: 0; USP17 block: -4

Results for SC(COCc1ccccc1)CN1CCN(c2ccccc2)CC1 (centres undefined) ?
OTUD3 block: 33*; USP28 inh: 24; USP30 inh: 44*; USP17 block: 23

How did COc1ccc(-c2nc(C)c(C(=O)NCc3ccc(S(N)(=O)=O)cc3)s2)cc1 do in these assays?
OTUD3 block: 8; USP28 inh: 17; USP30 inh: 19; USP17 block: 57*

How did Cc1onc(-c2ccccc2)c1C(=O)Nc1nc2ccccc2s1 do in these assays?
OTUD3 block: -13; USP28 inh: -8; USP30 inh: -63; USP17 block: -30

What do the screens show for `O=c1cc(-c2cncc(Br)c2)nc(-c2ccccc2)[nH]1`?
OTUD3 block: 11; USP28 inh: 6; USP30 inh: 30*

How did COc1ccc(CNC(=O)C2CCCN(S(=O)(=O)Cc3ccc(Cl)cc3)C2)cc1 (centres undefined) do in these assays?
OTUD3 block: 14; USP28 inh: 27; USP30 inh: 47*; USP17 block: 14
